This passage reports outcome, max response and Potency results from PubChem BioAssay (Tox21).

SMILES strings stand for the structures. Values joined by “and” are separate entries in the source; they are usually repeats but may differ in a detail not shown here. Equal entries are not always repeated. A number with no mark means an inactive call. Results filed as inconclusive are left out. More than one record can exist for a structure, and the calls need not agree. Active and inactive are the calls of the source. Calls come from the whole dose curve; as a rule, active = well fitted curve in the direction sought with a large enough effect in the repeat runs; inconclusive = weak or mixed curves; inactive = no such curve, though single readings can be large; an effect the other way counts as inactive or inconclusive.

The nature of experiment [1]: qHTS RealTime-Glo MT Cell Viability Assay in HEK293 cells - 16 hour (AID 1224872). Note: top concentration of the series differs between compounds; nearly all actives have a fitted effect of over 50% in size. An outline of the steps: (§1)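 Reads taken at 0, 8, 16, 24, 32 and 40 h from the same wells. HEK293 cells (600/well) carried RealTime-Glo reagents from seeding, with compound added after a 5 h settle at 37 C.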
For orientation: In qHTS, concentration-response curves come from the screen itself.

Experiment [2] in a line: qHTS RealTime-Glo MT Cell Viability Assay in HepG2 cells - 8 hour (AID 1224873). Note: nearly all actives have a fitted effect of over 55% in size. The gist of the method: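 Real-time viability: cells seeded at 600 per well together with NanoLuc and cell-permeant prosubstrate, compounds added after 5 h incubation. Luminescence tracked at 0, 8, 16, 24, 32 and 40 h of exposure.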
Experiment [3] can be described thus: qHTS RealTime-Glo MT Cell Viability Assay in HEK293 cells - 40 hour (AID 1224874). Note: nearly all actives have a fitted effect of over 50% in size. Note: potency is the fitted concentration of half-maximal effect. Conditions: RealTime-Glo luminescence; max response: hits give low values. An outline of the steps: (§2)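 600 HEK293 cells per well, dispensed already mixed with RealTime-Glo MT reagents. Compound dosing came 5 h later. The same wells were read for luminescence at 0, 8, 16, 24, 32 and 40 h of exposure at 37 C.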

Experiment [4] is described as follows: A CellTox Green Cytotoxicity Assay to monitor cytotoxicity in HEK293 cells - 24 hour (AID 1224875). Note: series mostly up to about 77 µM; nearly all actives have a fitted effect of over 45% in size. The gist of the method:
(§3)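 Dead-cell fluorescence measured kinetically: asymmetric cyanine dye, HEK293, 600 cells/well, 5 h settle, 23 nL cpd/DMSO, 37 C, reads 0–40 h every 8 h.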

A short description of experiment [5]: A CellTox Green Cytotoxicity Assay to monitor cytotoxicity in HepG2 cells - 16 hour (AID 1224876). Note: nearly all actives have a fitted effect of over 45% in size. An outline of the steps:
(§4)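 First, HepG2 cells (600/well) mixed with reagent were plated; second, after 5 h at 37 C they received compounds via pintool; third, fluorescence was measured at 0 h through 40 h at 8 h intervals.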

Experiment [6] is described as follows: qHTS RealTime-Glo MT Cell Viability Assay in HepG2 cells - 32 hour (AID 1224877). Note: nearly all actives have a fitted effect of over 55% in size. An outline of the steps: (§5)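 HepG2 suspension premixed with RealTime-Glo reagents is plated at 600 cells per well and left 5 h at 37 C/5% CO2. Compounds in DMSO then go in, and bioluminescence reflecting viable cell number is recorded over 40 h.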
Experiment [7] is described as follows: A CellTox Green Cytotoxicity Assay to monitor cytotoxicity in HepG2 cells - 24 hour (AID 1224878). Note: nearly all actives have a fitted effect of over 45% in size. An outline of the steps: as §4
Experiment [8] in a line: qHTS RealTime-Glo MT Cell Viability Assay in HEK293 cells - 0 hour (AID 1224880). Note: top concentration of the series differs between compounds; nearly all actives have a fitted effect of over 45% in size. An outline of the steps: as §2
A short description of experiment [9]: A CellTox Green Cytotoxicity Assay to monitor cytotoxicity in HEK293 cells - 32 hour (AID 1224881). Note: nearly all actives have a fitted effect of over 40% in size. An outline of the steps:
as §3

Experiment [10] is described as follows: A CellTox Green Cytotoxicity Assay to monitor cytotoxicity in HepG2 cells - 0 hour (AID 1224882). Note: nearly all actives have a fitted effect of over 35% in size. An outline of the steps: as §4
Experiment [11] in a line: A CellTox Green Cytotoxicity Assay to monitor cytotoxicity in HepG2 cells - 32 hour (AID 1224883). Note: nearly all actives have a fitted effect of over 50% in size. An outline of the steps:
as §4

Experiment [12] can be described thus: A CellTox Green Cytotoxicity Assay to monitor cytotoxicity in HEK293 cells - 8 hour (AID 1224884). Note: nearly all actives have a fitted effect of over 35% in size. An outline of the steps:
as §3

A short description of experiment [13]: qHTS RealTime-Glo MT Cell Viability Assay in HepG2 cells - 16 hour (AID 1224885). Note: nearly all actives have a fitted effect of over 50% in size. An outline of the steps:
as §5

Experiment [14] in a line: qHTS RealTime-Glo MT Cell Viability Assay in HEK293 cells - 24 hour (AID 1224886). An outline of the steps:
as §1

Experiment [15] can be described thus: qHTS RealTime-Glo MT Cell Viability Assay in HEK293 cells - 8 hour (AID 1224887). The gist of the method:
as §2

Experiment [16] can be described thus: qHTS RealTime-Glo MT Cell Viability Assay in HepG2 cells - 0 hour (AID 1224889). Note: nearly all actives have a fitted effect of over 50% in size. The gist of the method:
as §5

Experiment [17] can be described thus: A CellTox Green Cytotoxicity Assay to monitor cytotoxicity in HepG2 cells - 8 hour (AID 1224890). Note: nearly all actives have a fitted effect of over 45% in size. An outline of the steps: as §4
The nature of experiment [18]: qHTS assay to identify small molecule antagonists of the estrogen receptor alpha (ER-alpha) signaling pathway using the BG1 cell line in the presence of 0.1 nM 17-beta-estradiol - cell viability counter screen (AID 1259241). Note: nearly all actives have a fitted effect of over 40% in size. An outline of the steps:
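Cells were plated and left 24 hr, compounds in DMSO were pinned in, 17beta-estradiol was added to 0.1 nM final, and after 22 hr CellTiter-Fluor reagent was added for 30 min before fluorescence was read.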

A short description of experiment [19]: A CellTox Green Cytotoxicity Assay to monitor cytotoxicity in HepG2 cells - 40 hour (AID 1224879). Note: nearly all actives have a fitted effect of over 40% in size. The gist of the method:
as §4

Experiment [20] in a line: A CellTox Green Cytotoxicity Assay to monitor cytotoxicity in HEK293 cells - 16 hour (AID 1224888). Note: nearly all actives have a fitted effect of over 35% in size. The gist of the method:
as §3
% is set by controls: 0 for no effect and ±100 for the full control effect.

In the case of `CC[N+](=O)[O-]`, the outcome in experiment [1], in experiment [2], in experiment [6], in experiment [8], in experiment [13] and in experiment [14] was inactive. In addition, the outcome in [15], in experiment [16] and in experiment [18] was inactive. The max response in experiment [3] is 7.02% and 16.9%. The Potency entry in [4], in experiment [5], in [7], in [9], in [10] and in experiment [11] was “inactive” in each case. The Potency result in [12] and in experiment [17] was “inactive” each time.
As to `Cc1cccc(C)c1NC(=O)CN1CCCC1=O`, the call in experiment [1], in [2], in [6], in [8], in experiment [13] and in experiment [14] was inactive. Besides, the outcome in experiment [15], in experiment [16] and in experiment [18] was inactive. The max response in experiment [3] was 1.79% and -7.42% and 6.42%. Moreover, the Potency entry in [4], in experiment [5], in experiment [9], in experiment [10], in experiment [11] and in experiment [17] was “inactive” throughout.
Regarding `O=P1(NCCCl)OCCCN1CCCl` (stereo not given), the result in experiment [1], in experiment [2], in experiment [6], in experiment [8], in experiment [13] and in experiment [14] was inactive. Further, the call in [15], in experiment [16] and in experiment [18] was inactive. Moreover, the max response in experiment [3] was 0.555% and 9.01% and 5.36%. The Potency result in experiment [4], in experiment [5], in [19], in experiment [9], in [10] and in [11] was “inactive” in each case. Also, the Potency result in experiment [17] is “inactive”.
Regarding `COc1nc(NC(C)C)nc(NC(C)C)n1`, the outcome in experiment [1], in experiment [2], in experiment [6], in experiment [8], in experiment [13] and in [14] was inactive. The call in experiment [15], in [16] and in experiment [18] was inactive. Besides, in experiment [3], the max response is -0.66% and 0.377%. For the same molecule, the Potency entry in experiment [4], in [5], in [7], in experiment [9], in experiment [10] and in experiment [11] was “inactive” each time. In experiment [17], the Potency result was “inactive”.
Regarding `Nc1ccc([As](=O)(O)O)cc1`, the call in [1], in experiment [2], in [6], in [13], in [14] and in experiment [15] was inactive. Also, the molecule was called inactive in experiment [16] and in experiment [18]. The max response in experiment [3] was 6.3% and -4.26% and 1.01%. The Potency result in experiment [4], in experiment [5], in experiment [7], in [19], in [9] and in [10] was “inactive” in each case. Further, the Potency result in experiment [11], in experiment [20] and in [17] was “inactive” throughout.
As for `Nc1ccc(N)cc1`, the molecule was called inactive in experiment [1], in experiment [2], in [6], in experiment [13], in [14] and in [15]. In addition, the call in [16] and in experiment [18] was inactive. The max response in [3] is 13.6% and -13%. For the same molecule, the Potency entry in experiment [4], in experiment [5], in experiment [7], in experiment [19], in [9] and in experiment [10] was “inactive” each time. Besides, the Potency result in experiment [11], in experiment [20] and in experiment [17] was “inactive” each time.
As for `CCOP(=S)(OCC)Oc1ccc([N+](=O)[O-])cc1`, the outcome in experiment [1], in experiment [2], in experiment [6], in experiment [8], in [13] and in experiment [14] was inactive. Moreover, the molecule was called inactive in experiment [15], in experiment [16] and in experiment [18]. Also, the max response in experiment [3] was -18.1% and -17.8%. Moreover, the Potency entry in [4], in [5], in experiment [19], in experiment [9], in [10] and in experiment [11] was “inactive” each time. The Potency result in experiment [12] and in [17] was “inactive” throughout.
Turning to `CCSC(=O)N1CCCCCC1`, the outcome in experiment [1], in experiment [2], in [6], in experiment [13], in experiment [14] and in [15] was inactive. In addition, the result in experiment [16] and in experiment [18] was inactive. In addition, the Potency in [3] was 12 µM (active). The max response in experiment [3] is 3.34%. Also, the Potency result in experiment [4], in experiment [5], in [9], in experiment [10], in experiment [11] and in experiment [12] was “inactive” each time. Further, the Potency result in experiment [20] and in [17] was “inactive” each time.
`CNC(=O)O/N=C/C(C)(C)S(C)=O` (stereo not given): the molecule was classed as inactive in experiment [1], in [2], in experiment [6], in [8], in experiment [13] and in experiment [14]. The result in experiment [15], in experiment [16] and in [18] was inactive. The max response in experiment [3] is 16.8% and -17.7%. Besides, the Potency entry in experiment [4], in experiment [5], in [7], in [19], in experiment [9] and in experiment [10] was “inactive” each time. Besides, the Potency result in experiment [11], in [12] and in experiment [17] was “inactive” in each case.
With `CNC(=O)O/N=C/C(C)(C)SC`, the molecule was called inactive in [1], in experiment [2], in experiment [6], in experiment [8], in experiment [13] and in experiment [14]. For the same molecule, the molecule was classed as inactive in experiment [15], in [16] and in experiment [18]. The max response in experiment [3] was 6.31% and 4.21%. The Potency entry in [4], in experiment [5], in [7], in experiment [19], in [9] and in experiment [10] was “inactive” in each case. For the same molecule, the Potency entry in [11], in [12], in experiment [20] and in [17] was “inactive” in each case.
Take `ClC(Cl)c1ccccc1`: the call in experiment [1], in experiment [2], in experiment [6], in [13], in experiment [14] and in experiment [15] was inactive. Moreover, the outcome in [16] and in [18] was inactive. Also, the max response in experiment [3] is 4.95% and 0.497%. Further, the Potency entry in experiment [4], in [5], in experiment [7], in [9], in [10] and in experiment [11] was “inactive” in each case. Besides, the Potency entry in experiment [20] and in [17] was “inactive” each time.
Consider `CNCC(O)c1ccc(O)cc1` (stereo not given), for which the outcome in experiment [1], in [2], in [6], in experiment [13], in experiment [14] and in experiment [15] was inactive. Moreover, the molecule was classed as inactive in [16] and in [18]. For the same molecule, the max response in experiment [3] was 4.3% and -3.08%. Also, the Potency entry in experiment [4], in experiment [5], in experiment [19], in experiment [9], in experiment [10] and in experiment [11] was “inactive” throughout. Also, the Potency result in experiment [12] and in experiment [17] was “inactive” in each case.
Regarding `CC(=O)C1CCOC1=O` (stereo not given), the molecule was classed as inactive in [1], in [2], in experiment [6], in [8], in [13] and in [14]. Also, the molecule was called inactive in experiment [15], in [16] and in experiment [18]. Moreover, the max response in [3] is 3.16% and 1.64%. Also, the Potency result in experiment [4], in experiment [5], in [7], in experiment [19], in [9] and in [10] was “inactive” each time. Further, the Potency entry in [11], in experiment [12], in [20] and in experiment [17] was “inactive” in each case.
Regarding `Cc1cccc(N)c1`, the outcome in experiment [1], in experiment [2], in [6], in experiment [8], in experiment [13] and in [14] was inactive. For the same molecule, the molecule was called inactive in experiment [15], in experiment [16] and in [18]. In [3], the max response is 6.61% and 3.01%. The Potency entry in experiment [4], in experiment [5], in [9], in [10], in experiment [11] and in experiment [12] was “inactive” each time. For the same molecule, the Potency result in experiment [17] was “inactive”.
